JMJD2A Tudor inh: JMJD2A Tudor domain (human) inhibition; O75164; AlphaScreen JMJD2A-Tudor / H3K4me3 peptide binding; Potency, µM (top dose mostly 114 µM), actives largely listed as inhibitors; 390,000 compounds, 4.4% hits; note: nearly all actives have a fitted effect of over 50% in size
Target sequence (O75164 whole entry, looked up, the tested form may be a part): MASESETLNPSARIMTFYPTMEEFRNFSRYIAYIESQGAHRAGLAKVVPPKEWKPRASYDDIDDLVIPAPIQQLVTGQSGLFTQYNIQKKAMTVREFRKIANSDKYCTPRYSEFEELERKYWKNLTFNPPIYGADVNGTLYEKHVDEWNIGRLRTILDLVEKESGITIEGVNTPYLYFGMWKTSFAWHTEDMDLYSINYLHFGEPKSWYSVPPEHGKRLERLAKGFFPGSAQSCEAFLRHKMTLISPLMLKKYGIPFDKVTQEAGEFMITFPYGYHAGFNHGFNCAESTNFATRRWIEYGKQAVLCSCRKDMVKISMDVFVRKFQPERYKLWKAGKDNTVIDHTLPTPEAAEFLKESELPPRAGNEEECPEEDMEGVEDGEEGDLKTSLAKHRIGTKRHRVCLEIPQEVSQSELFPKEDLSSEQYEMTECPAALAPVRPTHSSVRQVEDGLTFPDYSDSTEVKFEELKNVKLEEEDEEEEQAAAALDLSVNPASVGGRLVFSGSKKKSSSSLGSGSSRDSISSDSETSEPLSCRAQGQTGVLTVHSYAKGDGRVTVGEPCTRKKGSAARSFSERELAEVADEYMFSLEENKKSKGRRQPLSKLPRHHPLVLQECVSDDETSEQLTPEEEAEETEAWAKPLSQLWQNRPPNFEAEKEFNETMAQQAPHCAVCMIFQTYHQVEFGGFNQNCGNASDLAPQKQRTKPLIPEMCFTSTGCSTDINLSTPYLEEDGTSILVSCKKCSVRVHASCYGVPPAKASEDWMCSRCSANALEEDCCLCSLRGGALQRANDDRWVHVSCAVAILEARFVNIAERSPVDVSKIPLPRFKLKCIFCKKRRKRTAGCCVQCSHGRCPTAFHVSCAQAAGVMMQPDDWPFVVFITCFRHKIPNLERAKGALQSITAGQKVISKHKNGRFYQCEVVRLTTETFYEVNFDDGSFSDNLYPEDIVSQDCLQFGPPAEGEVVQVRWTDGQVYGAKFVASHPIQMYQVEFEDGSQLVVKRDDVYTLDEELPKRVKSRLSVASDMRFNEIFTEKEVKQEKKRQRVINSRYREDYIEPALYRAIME
HP1b binding inh: inhibitors of HP1-beta chromodomain binding to methylated histone tails. P83916. AlphaScreen HP1-beta / biotin-H3K9me3 peptide binding. Potency, µM (highest dose often 114 µM), hits mostly inhibitors. 390,000 compounds, 0.56% hits; note: nearly all actives have a fitted effect of over 70% in size
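HP1-beta protein (50 nM final) preincubated 30 min at room temperature with biotinylated H3(1-18)K9me3 peptide (50 nM) in PBS pH 7.4, 0.01% Tween-20, then compound added for 30 min. AlphaScreen streptavidin donor/nickel chelate acceptor beads (10 ug/mL final), 30 min dark, luminescence read.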
G9a block: blocks human histone lysine methyltransferase G9a; Potency, µM (titrated, usually from 102 µM), usual class: inhibitors; AID 504332; 350,000 compounds, 8.8% hits; G9a H3K9 monomethylation, AlphaScreen, 2 h; Q96KQ7; note: nearly all actives have a fitted effect of over 75% in size
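Enzyme 20 nM + cpd, 15 min RT; add b-H3K9 pep 500 nM / SAM 20 uM; 2 h RT; anti-H3K9me1 Ab 0.5 ug/mL + SA donor / anti-rabbit acceptor beads 20 ug/mL each, 10 min; AlphaScreen read.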
Sfp inh: Sfp phosphopantetheinyl transferase inhibition; Q9F4F7; Biochemical Sfp PPTase activity, qHTS; Potency, µM, hits mostly inhibitors; 310,000 compounds, 3.5% hits; AID 1490;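 note: the enzyme is Sfp with the accession as filed and its product quenches rhodamine fluorescence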
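Buffer: 50 mM Hepes-Na pH 7.6, 10 mM MgCl2, 0.01% Nonidet P-40, 0.01% BSA. Enzyme 15 nM, pre-exposed to compound 15 min; substrates then added and fluorescence change tracked over 30 min.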
BAZ2B block: BAZ2B (human) inhibition | Q9UIF8 | AlphaScreen BAZ2B-H3K14Ac peptide displacement | Potency, µM (top dose mostly 114 µM), hits mostly inhibitors | 360,000 compounds, 4.4% hits; note: nearly all actives have a fitted effect of over 60% in size
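AlphaScreen luminescence quantifies BAZ2B engagement of H3K14Ac peptide; the protein and biotinylated peptide are both at 50 nM final, buffer PBS pH 7.4 with 0.01% Tween-20, all steps at room temperature.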
Hits are given with their value; 0 = inactive; ? = inconclusive; - = not tested or not shown; [ ] = remark or other dose. A selection: hits, their analogues and other compounds. The true share with any hit is near 12%. Calls come from the whole dose curve; as a rule, active = well fitted curve in the direction sought with a large enough effect; inconclusive = small, poorly fitted or top-dose-only effect, or another doubt; inactive = no such curve, though single readings can be large; an effect the other way counts as inactive or inconclusive.

SMILES | JMJD2A Tudor inh | HP1b binding inh | G9a block | Sfp inh | BAZ2B block
O=C(CCN1C(=O)/C(=C/c2ccccc2)SC1=S)NCCc1ccc(O)cc1 | 0 | 0 | 0 | 0 | 0
CCOC(=O)N1CCN(C(=O)c2cc(OCC)c(OCC)c(OCC)c2)CC1 | 0 | 0 | 0 | 0 | 0
O=C(c1cccnc1)N1CCN(S(=O)(=O)c2cccc(Cl)c2)CC1 | 0 | 0 | 0 | 0 | 0
CCCc1cc(=O)[nH]c2nnc(SCC(=O)Nc3nnc(CC)s3)n12 | 25µM | 0 | 0[12.7 µM] | - | 0
COc1ccc(NC(C)c2ccccc2)cc1 (stereo not given) | 50µM | ? | 13µM | 0 | 40µM
COc1ccc(C(=O)NNC2=NCCCCC2)cc1 | 0 | 0 | 32µM | 0 | 0
CCOc1ccc(S(=O)(=O)N/N=C2/CC(c3ccccc3)Oc3ccccc32)cc1 (stereo not given) | 0 | 0 | 7.9µM | 0 | 0
Cc1ccc(C2=NS(=O)(=O)N(C)C(C(=O)NCc3ccc(F)cc3)=C2)cc1 | ? | 0 | ? | 0 | 0
CCOC(=O)CSc1nnc(-c2ccoc2C)n1-c1ccc(C)cc1 | 0 | 0 | 0 | 0 | 0
Cc1cc(C)c(OCC(=O)Nc2cc(C(=O)O)cc(C(=O)O)c2)cc1C | 0 | 0 | 0 | 0 | 0
CN(C)/N=C/C=C1\CCC/C(=C\c2ccc(F)c(F)c2)C1=O | ? | ? | ? | 8.9µM | 40µM
O=C(/C=C/c1ccccc1)CC(=O)c1ccccc1O | 25µM | 0 | 16µM | ? | ?
Cc1ccc(S(=O)(=O)N2CCN(CC(=O)NCC3(N4CCOCC4)CCCCC3)CC2)cc1 | 0 | 0 | 44.7µM | - | 0
CC1(C(=O)O)COC(c2ccc([N+](=O)[O-])cc2)OC1 (stereo not given) | 0 | 0 | 0 | 0 | 0
CCOc1ccc(C(=O)NC2CCCCCCC2)cc1 | 0 | 0 | - | - | -
CCCN(Cc1ccccc1)C(=S)Nc1cccc(C(F)(F)F)c1 | 0 | 0 | 0 | 0 | 0
Cc1ccc(N(CC#N)C(=O)CS(=O)(=O)c2cccc([N+](=O)[O-])c2)cc1 | 0 | 0 | 0 | 0 | 0
O=C(NCCCn1ccnc1)c1ccc(Br)c(S(=O)(=O)N2CCOCC2)c1 | 0 | 0 | 0 | 0 | ?
CSc1ccc(-c2nc3cnccn3c2Nc2ccc3c(c2)OCO3)cc1 | ? | 45µM | 45µM | ? | 11µM
Cc1ccc(-c2csc3ncnc(Nc4ccc(N5CCOCC5)cc4)c23)cc1 | 0[11.4 µM] | ? | ? | ? | 44.7µM
CC1CC1C(=O)OCC(=O)Nc1ccc(N=Nc2ccccc2)cc1 (stereo not given) | 0 | ? | 35µM | 0 | 28µM
O=C1NCCCc2c1oc1cc(Br)c(O)c(Br)c21 | 0 | 0 | 50.1µM | 0 | 0
COc1ccc(C(=O)NCC23C=CC(O2)C2C(=O)N(Cc4ccccc4)C(=O)C23)cc1 (stereo not given) | 0 | 0 | ? | ? | 0
O=C(CCn1c(=O)oc2ccccc21)NCCN1CCc2ccccc2C1 | 50µM | 0 | ? | 0 | 0
O=C1C2C3C=CC(C4CC34)C2C(=O)N1/N=C/c1ccc(-c2ccc(Cl)cc2[N+](=O)[O-])o1 (stereo not given) | ? | ? | 35µM | 0 | ?
SMILES | JMJD2A Tudor inh | HP1b binding inh | G9a block | Sfp inh | BAZ2B block
O=C1CCCCCN1CP(=O)(O)CN1CCCCCC1=O | 0 | 0 | 50µM | 0 | 0
COc1ccc(Nc2ncnc3c2cnn3Cc2ccccc2)cc1 | 89.1µM | 0 | 50.1µM | 0 | 79.4µM
CC(=O)c1c(CC(=O)O)[nH]n(-c2nc3ccccc3s2)c1=O | 79µM | 0 | ? | 0 | 0
NC(=O)C1CCN(C(=O)CCc2nc3sc4c(c3c(=O)[nH]2)CCCC4)CC1 | ? | 0 | 50µM | - | 50µM
CCc1cccc(CC)c1NC(=S)NCCc1c(C)[nH]c2ccc(C)cc12 | 31.6µM | 0 | 39.8µM | 0 | 28.2µM
O=C(Cc1n[nH]c(=O)c2ccccc12)Nc1cccc(S(=O)(=O)N2CCCCCC2)c1 | 0 | 0 | 0[12.7 µM] | - | 0
CCOC(=O)c1cnc(SCC(=O)c2ccc3c(c2)OCCO3)nc1N | 0 | 0 | ? | 0 | 0
CC(C)C[C@@H](CN)NC(=O)c1nc[nH]c1C(=O)N[C@@H](CC(C)C)C(=O)CNC[C@H](C)NC(=O)c1nc[nH]c1C(=O)N[C@@H](C)C(=O)O | 79µM | 0 | - | - | -
Cc1nn(-c2ccccc2)c(C)c1/C=N/N1CCN(c2ccccc2)CC1 | 20µM | 0 | ? | 0 | ?
COC(=O)c1cc(NC(=O)c2cc(-c3ccccc3Cl)oc2C(F)(F)F)ccc1N1CCOCC1 | ? | 0 | ? | 0 | 0

Assay outcomes deposited in PubChem by National Center for Advancing Translational Sciences (NCATS).
